“And” between values parts separate entries of the source, which are not always exact repeats. Equal entries are not always repeated.

Results on 39 compounds are retold here after the supplement of paper PMC7156485.
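Also: TDF denotes transformed human dermal fibroblasts of mesenchymal origin.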

In this experiment the test system is HCC1569. Description: cell number relative to DMSO (% of DMSO); higher = more cells (less growth inhibition / toxicity). The following applies: concentration: 10 µM; 24 h. Summed up: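 H1.0 nuclear intensity or cell number is stated as percent of the plate control, based on the median of replicates, and HCC1569 values were smoothed for positional effects. These came from HCC1569 and TDF cells treated with compounds at 10 µM for 24 h at 37 °C in triplicate, then fixed in 3.7% formaldehyde and stained with a rabbit anti-H1.0 antibody, an AlexaFluor 647 secondary and DAPI.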
`CCOC(=O)C(CCc1ccccc1)NC(C)C(=O)N1C(C(=O)O)CC2CCCC21` (centres undefined) [Ramipril] gave a cell number of 105.

`C[N+](C)(C)CCOC(N)=O.[Cl-]` [Carbachol]: the cell number is 105.

Turning to `CCCCCC(CC(=O)NO)C(=O)NC(C(=O)N1CCCC1CO)C(C)C` (centres undefined) [Actinonin], the cell number stood at 101.

`CS(=O)(=O)CCNCc1nc(-c2ccc3ncnc(Nc4ccc(OCc5cccc(F)c5)c(Cl)c4)c3c2)cs1.Cl.Cl` yielded a cell number of 88.4.

In turn, `CCn1cc(C(=O)O)c(=O)c2ccc(Cc3ccccc3)nc21` [Amfonelic acid] had a cell number of 101.

For `CC(O)(P(=O)([O-])O)P(=O)([O-])O` [Etidronate], the cell number was 101.

As to `NC(=O)NO` [Hydroxyurea], the cell number worked out at 103.

Consider `CNc1nccc(-c2cccnc2Oc2cc(C(=O)Nc3cccc(C(F)(F)F)c3)ccc2C)n1`, for which the cell number is 82.3.

For the compound `COC(=O)Nc1nc2ccc(C(=O)c3ccccc3)cc2[nH]1` [Mebendazol], the cell number is 69.2.

`CCOC(=O)c1cnc2c(cnn2CC)c1NN=C(C)C.Cl` [Etazolate hydrochloride] gave a cell number of 107.

Consider `Cc1ccc(S(=O)(=O)NC(Cc2ccccc2)C(=O)CCl)cc1` [N-p-Tosyl-L-phenylalanine chloromethyl ketone], for which the cell number turned out to be 85.5.

In turn, `Cl.NO` [Hydroxylamine hydrochloride] showed a cell number of 96.2.

For `CC(=O)NC(CS)C(=O)O` (centres undefined) [N-Acetyl-Cysteine], the cell number is 102.

`COc1cc(-c2oc3cc(O)ccc3c(=O)c2O)ccc1O` [Geraldol]: the cell number is 85.9.

For `COc1ccc(-c2nn3c(-c4ccccn4)nnc3s2)cc1OC`, the cell number is 98.

The compound `CN1CCN(CC(=O)N2c3ccccc3C(=O)Nc3cccnc32)CC1.Cl.Cl` [Pirenzepine.2HCl] came in with a cell number of 101.

In the case of `Cc1c(C)c2c(c(C)c1O)CCC(C)(COc1ccc(CC3SC(=O)NC3=O)cc1)O2` (centres undefined) [Troglitazone], the cell number came out at 99.8.

Consider `Cc1ccc(S(=O)(=O)NC(=O)NN2CC3CCCC3C2)cc1` (centres undefined) [Gliclazide], for which the cell number came to 101.

`O=C(O)c1ccccc1Nc1cccc(OCc2ccc3ccccc3n2)c1` showed a cell number of 104.

In turn, `CCOP(=O)(OCC)C(=Cc1cc(C(C)(C)C)c(O)c(C(C)(C)C)c1)P(=O)(OCC)OCC` had a cell number of 90.7.

Regarding `Cn1c(=O)c2[nH]c(-c3ccc(S(=O)(=O)O)cc3)nc2n(C)c1=O` [8-(p-Sulfophenyl)theophylline], the cell number is 101.

With `CCCCCC=CCC=CCCCCCCCCCCC(=O)O` [12(Z), 15(Z)-Heneicosadienoic acid], the cell number came out at 100.

On to `C=CC1CN2CCC1CC2C(O)c1ccnc2ccc(OC)cc12.C=CC1CN2CCC1CC2C(O)c1ccnc2ccc(OC)cc12.O=S(=O)(O)O` (centres undefined) [Quinine sulfate], for which the cell number worked out at 102.

The compound `CCCC1=C(c2ccc(O)cc2)N(c2ccc(O)cc2)NC1=C1C=CC(=O)C=C1` [1,3,5-tris(4-hydroxyphenyl)-4-propyl-1H-pyrazole] showed a cell number of 98.3.

The compound `COc1cc2nc(N3CCN(C(=O)C4COc5ccccc5O4)CC3)nc(N)c2cc1OC` (centres undefined) [Doxazosin] gave a cell number of 96.5.

In turn, `C=C1C(=O)C23C(O)C1CCC2C12COC3(O)C(O)C1C(C)(C)CCC2O` (centres undefined) [Rubescensin A] returned a cell number of 90.8.

With `O=C(O)Cc1c[nH]c2ccc(O)cc12` [(5-hydroxy-3H-indol-3-yl)acetic acid], the cell number turned out to be 105.

Take `c1ccc(-c2[nH]ncc2-c2ccnc3ccccc23)nc1` [TGF-b RI Kinase Inhibitor]: the cell number came to 102.

For the compound `O=NN(CCCl)C(=O)NC1CCCCC1` [Lomustine], the cell number is 104.

For `CCCCCC(=O)c1c(O)c(Cl)c(OC)c(Cl)c1O` [1-(3,5-dichloro-2,6-dihydroxy-4-methoxyphenyl)-1-hexanone], the cell number is 93.6.

Take `CSc1nc2ccc3nc(NC(=O)C(c4ccccc4)c4ccccc4)sc3c2s1`: the cell number was found to be 103.

Compound `CC(C)NCC(O)c1ccc2ccccc2c1.Cl` (centres undefined) [Pronethalol.HCl] registered a cell number of 101.

Consider `CCCCCCCCCCOCCC(=O)O` [4-Oxatetradecanoic acid], for which the cell number stood at 102.

Regarding `CN1CCN(C2=Nc3cc(F)ccc3Cc3ccccc32)CC1` [Fluperlapine], the cell number came out at 104.

With `CC(C)NCC(O)c1ccc(O)c(O)c1.Cl` (single isomer, unassigned; (-)) [(-)-Isoproterenol hydrochloride], the cell number was determined as 104.

For `N#Cc1c(NC(=O)c2cccc3ccccc23)sc2c1CCCC2` [JNK Inhibitor IX], the cell number was 62.6.

In turn, `COc1cc2c(Nc3ccc(NC(=O)c4ccccc4)cc3)ncnc2cc1OCCCN1CCOCC1` had a cell number of 49.8.

The compound `C[C@H]1C[C@H]2[C@@H]3CCC4=CC(=O)C=C[C@]4(C)[C@@]3(F)[C@@H](O)C[C@]2(C)[C@@]1(O)C(=O)COP(=O)([O-])[O-].[Na+].[Na+]` displayed a cell number of 97.2.

As to `O=C(O)c1ccc(-c2c[nH]c3ncc(-c4ccccc4)cc23)cc1C1CCCC1`, the cell number was 71.1 and 70.9.
